From PubChem BioAssay AID686978 (National Center for Advancing Translational Sciences (NCATS), 2013)
The whole screen tested about 420,000 compounds, of which about 64,000 (15%) were called active. Roughly 27% stayed inconclusive and do not appear here. The list is a sample of the results. A number with no mark means an inactive call. Calls follow the shape of the dose curve; as a rule, active = well fitted inhibition curve with a large enough effect; inconclusive = small, poorly fitted or top-dose-only effect; inactive = flat fitted curve, though single readings scatter.

Test: qHTS for Inhibitors of human tyrosyl-DNA phosphodiesterase 1 (TDP1): qHTS in cells in absence of CPT; also: nearly all actives have a fitted effect of over 55% in size
Details: DT40 Tdp1-/- hTDP1 cells, no CPT, ATP luminescence, 48 h; activity change, negative = growth inhibition: at 46.2 µM (top of the series)
Procedure, shortened: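 Stably hTDP1-transfected Tdp1-null chicken DT40 cells were treated with library compounds minus camptothecin and grown for at least 48 hr at 37 °C, after which cellular ATP was quantified by luminescence.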
% is scaled to controls: 0 for no effect and ±100 for the full control effect; potency is read from the fitted curve at half-maximal effect.

Row | Compound | activity change, negative = growth inhibition | Potency
1 | COc1ccc(-c2noc(CN(C)S(=O)(=O)c3ccc(C)cc3)n2)cc1 | – | 18.4 µM (active)
2 | O=C(Nc1ccon1)c1cccc(Cl)c1 | 3.62% | –
3 | CCOC(=O)c1ccccc1NC(=O)CCc1c(C)nc2c(c1C)c(=O)n(C)c(=O)n2C | -19.7% | –
4 | Cc1ccc(S(=O)(=O)N2CCCC2C(=O)OCc2nc3sc(C)c(C)c3c(=O)[nH]2)cc1 (centres undefined) | -7.99% | –
5 | Cc1ccccc1N1CC(C(=O)Nc2ccc3c(c2)OCO3)CC1=O (centres undefined) | -8.42% | –
6 | Cc1nc2nc(SCC(=O)c3ccccc3)[nH]c2cc1Br | -19.9% | –
7 | CC(NC(=O)COc1ccccc1)C(=O)NC1=NCCS1 (centres undefined) | -4.39% | –
8 | CC1(C)CC(=O)C(C=NCc2cccnc2)=C(O)C1 | -7.35% | –
9 | Cc1cccc(CSc2nc3ccncc3n2Cc2ccc(C(=O)O)cc2)c1 | -2.18% | –
10 | CCOc1ccc(-n2c(O)c(/C=N/Nc3nnc(C)c(=O)[nH]3)c3ccccc3c2=O)cc1 | – | 0.92 µM (active)
11 | Nc1ccc(C(=O)OCC(=O)NC2CCS(=O)(=O)C2)cc1[N+](=O)[O-] (centres undefined) | 33.8% | –
12 | O=C(Nc1ccc(-n2ccnc2P(=O)(O)c2ccccc2)cc1)c1ccccc1Br | -25.4% | –
13 | CC(C)Oc1ccc(S(=O)(=O)N2CCOCC2)cc1NC(=O)C1CCCC1 | 1.44% | –
14 | O=C1CC(c2ccccc2)CC(O)=C1C=NCCN1CCOCC1 (centres undefined) | -12.5% | –
15 | COc1cccc(-c2cccc(NC(=O)C3CCN(C4CCC4)CC3)c2)c1 | 3.26% | –
16 | CN1C(=O)c2ccccc2Sc2ccc(NC(=O)Cc3ccc(Cl)cc3)cc21 | – | 16.4 µM (active)
17 | CC(C)n1cnc2c(Nc3cccc(Cl)c3)nc(N(CCO)CCCO)nc21 | – | 14.6 µM (active)
18 | N/C(=N\OS(=O)(=O)c1cccc([N+](=O)[O-])c1)c1ccncc1 | -5.45% | –
19 | CCOc1ccccc1Nc1ccc2nonc2c1[N+](=O)[O-] | -8.37% | –
20 | Cc1nc2nc[nH]n2c(=O)c1C/C=C/c1ccccc1 | -2.31% | –
21 | CCCCc1nn2c(=O)cc(COC(=O)c3cccc(NC(=O)COc4ccccc4)c3)nc2s1 | -10.2% | –
22 | CCc1ccc(CN(Cc2ccco2)C(=O)c2ccccc2Cl)cc1 | – | 20.6 µM (active)
23 | CCOC(=O)c1cnc2nc(SCc3ccccc3Cl)[nH]n2c1=O | -1.61% | –
24 | Cc1ccc(NC(=O)Cn2cnc3c(OCc4ccccc4)ncnc32)cc1C | -17.5% | –
25 | O=C1COc2ccc(C(=O)COC(=O)c3cccnc3Cl)cc2N1 | -10.6% | –
26 | C[C@@H]1CN([C@H](C)CO)C(=O)c2cc(Br)cnc2O[C@@H]1CN(C)Cc1cncnc1 | 1.36% | –

Row | Compound | activity change, negative = growth inhibition | Potency
27 | Cn1c(SCC(=O)N2CCCCC2)nc2c(c1=O)SCC2 | 4.08% | –
28 | O=C(Cc1ccc(Cl)cc1)Nc1ccc2nn(-c3ccc(Cl)cc3)nc2c1 | -8% | –
29 | NS(=O)(=O)c1ccc(CCNC(=O)CCCCCn2c(=O)[nH]c3ccccc3c2=O)cc1 | -12.8% | –
30 | O=C(CN1C(=O)CSc2ncccc21)N1CCOCC1 | 0.179% | –
31 | CSc1ccccc1NC(=O)COC(=O)CCCOc1ccc(C)cc1 | -4.28% | –
32 | COc1ccc(S(=O)(=O)NCC(c2ccc(N(C)C)cc2)N2CCc3ccccc32)cc1OC (centres undefined) | -27.6% | –
33 | CSc1ccccc1OCc1cc(C(=O)N2C[C@H]3CC[C@H]2C3)no1 | -22% | –
34 | COc1ccc2nc(Nc3nc(-c4cc5ccccc5oc4=O)cs3)sc2c1 | – | 11.6 µM (active)
35 | COc1ccc2ccn(C)c2c1 | 3.79% | –
36 | COc1ccc(-c2cn3c(n2)sc2cc(C(=O)Nc4ccccc4F)ccc23)cc1 | – | 3.66 µM (active)
37 | CC(=O)Nc1ccc(NS(=O)(=O)c2ccc3c(c2)NC(=O)CC(=O)N3)cc1 | 16.8% | –
38 | Cc1ccccc1CCN(CC(=O)NC1CCCCC1)C(=O)c1csnn1 | -27.2% | –
39 | Cc1c(S(=O)(=O)N2CC(C)CC(C)C2)c(=O)n(C)c(=O)n1C (centres undefined) | 6.33% | –
40 | C/C=C/c1ccc(OCC(=O)OCC(=O)Nc2c(C)nn(-c3ccccc3)c2C)c(OC)c1 | -2.94% | –
41 | Cc1ccc(CNC(=O)Nc2nnc([C@H]3C[C@H](O)[C@@H](CO)O3)s2)cc1 | 17.4% | –
42 | CCOCCCNC(=O)c1cc2c(=O)n3ccccc3nc2s1 | 4.13% | –
43 | CCn1c(O)c(N=NC2=NC(=O)CS2)c2cc(C)ccc21 | -23.4% | –
44 | CN(C)C(=O)c1ccc2c(c1)C1C3CCC(C3)C1C(c1ccccc1)N2 (centres undefined) | – | 18.4 µM (active)
45 | O=C(/C(=C/c1cccc(Cl)c1)c1nc2ccccc2[nH]1)c1ccccc1 | – | 23.1 µM (active)
46 | CN1CCN(c2cc(=O)n(-c3ccc(Cl)cc3)c(=O)[nH]2)CC1 | 8.74% | –
47 | CC(C)n1c(SCC(=O)Nc2ccccc2N2CCCCC2)nc2c1c(=O)n(C)c(=O)n2C | – | 23.1 µM (active)
48 | Cc1cccc(NC(=O)/C(=C\c2ccco2)NC(=O)c2ccccc2)c1 | 5.21% | –
49 | Cc1oc2c(C)c3oc(=O)c(CC(=O)N[C@@H](CC(C)C)C(=O)N[C@@H](Cc4ccccc4)C(=O)O)c(C)c3cc2c1C | 4.05% | –
50 | COCC(=O)N1CCCC(C(=O)c2ccc(C(F)(F)F)cc2)C1 (centres undefined) | 4.79% | –
51 | CCc1ccc(CCC(=O)Nc2ccc(S(N)(=O)=O)cc2)o1 | -3.63% | –
52 | COc1ccc(CCNC(=O)COC(=O)c2cc(=O)c3ccccc3o2)cc1 | 12% | –

Row | Compound | activity change, negative = growth inhibition | Potency
53 | COc1cccc(-c2cnc(OC(C)(C)C)nc2OC(C)(C)C)c1 | -27.7% | –
54 | CCOC(=O)c1c(N)sc(C(C)=O)c1C | -22.8% | –
55 | COC(=O)C1=C(C)N(Cc2ccccc2)C(=NCCCOC(C)C)N[C@H]1c1ccccc1 | – | 10.3 µM (active)
56 | CN(c1ccccc1)S(=O)(=O)c1ccc(C(=O)N2CCN(c3ccccc3Cl)CC2)cc1 | – | 20.6 µM (active)
57 | O=S(=O)(N1CCCCC1)N1CCNCC1 | 6.69% | –
58 | COC(=O)c1scc(-c2ccc(C)cc2)c1S(=O)(=O)Nc1cc(Cl)c(OC)cc1OC | – | 11.6 µM (active)
59 | O=C(Nc1c2c(nn1-c1ccccc1)CS(=O)(=O)C2)C1CCCC1 | -18.2% | –
60 | COc1ccc(NC(=O)C2(C)Cc3c(-c4ccc(C(N)=O)cc4)ccnc3O2)cc1 (centres undefined) | -13.6% | –
61 | CC(=O)Nc1ccc(NC(=O)CSc2nnc(COc3ccccc3C)n2CC2CCCO2)cc1 (centres undefined) | -6.91% | –
62 | O=C(NCC(=O)N1CCCCCCC1)c1ccccc1Cl | 12.3% | –
63 | O=C(O)CC(c1ccccc1)n1cnnn1 (centres undefined) | -13.6% | –
64 | CN1CCCN(C(=O)C2CCCCC2)CC1 | 8.41% | –
65 | N#Cc1ccc(OCCN2C(=O)NC3(CCSC3)C2=O)cc1 (centres undefined) | -4.16% | –
66 | COc1ccc(CC(=O)Nc2c3c(nn2-c2cccc(Cl)c2)CS(=O)C3)cc1 (centres undefined) | -24.1% | –
67 | CCOC(=O)N1CCN(Cc2oc(CO)cc(=O)c2O)CC1 | 3.91% | –
68 | CC(=O)c1ccc(NS(=O)(=O)c2ccc(-c3cc(C)no3)s2)cc1 | -26.9% | –
69 | CC(=O)Cn1cnc2c(cnn2-c2ccccc2)c1=O | 1.02% | –
70 | C=C1C(=O)C23C(O)C1CCC2[C@]12COC3(O)C(O)C1C(C)(C)CC[C@H]2O (some centres undefined) | – | 6.51 µM (active)
71 | C=CCC[C@@H](CCCCC)OC(=O)/C=C/[C@@H](O)[C@H](O)C[C@H](O)CC=C | – | 18.4 µM (active)
72 | O=C(CC1SC(N2CCCC2)=NC1=O)Nc1ccc(C(=O)NCCc2ccc(F)cc2)cc1 (centres undefined) | -12.2% | –
73 | CC(C)c1ccc(NC(=O)CCN2C(=O)c3ccc([N+](=O)[O-])cc3C2=O)cc1 | -9.27% | –
74 | CCC(C)(C(=O)Nc1ccccc1C)N(C(=O)CNC(C)=O)c1ccc(C)cc1 (centres undefined) | -15.5% | –
75 | CCOC(=O)c1ccc(N2C(=O)CC(N(C)Cc3ccccc3)C2=O)cc1 (centres undefined) | 18.2% | –
76 | COc1ccc(CN(C)C(=O)c2cc(-c3ccc(C)cc3C)nc3ccccc23)c(OC)c1OC | – | 11.6 µM (active)
77 | CN1CCC[C@@H]1CCO[C@](C)(c1ccccc1)c1ccc(Cl)cc1 | – | 26.6 µM (active)
78 | O=[N+]([O-])/C(N=Nc1ccccc1)=N\Nc1ccccc1 | 4.72% | –

Row | Compound | activity change, negative = growth inhibition | Potency
79 | O=C(OCc1cc2ccccc2[nH]c1=O)c1cccnc1 | -6.84% | –
80 | COCc1cc(C)nc(SCC(=O)Nc2cccc(C)c2)c1C#N | -5.04% | –
81 | O=C(O)/C=C/C(=O)NNc1ccc([N+](=O)[O-])cc1 | – | 18.4 µM (active)
82 | COc1ccccc1C(=O)NC(=S)Nc1ccc(N2CCOCC2)cc1 | – | 0.206 µM (active)
83 | O=C1c2cccnc2C(=O)N1Cc1cccs1 | -22% | –
84 | COCCn1cnc2c1c(=O)n(Cc1ccc(Br)cc1)c(=O)n2Cc1ccccc1 | -5.41% | –
85 | CC1Cc2ccccc2N1C(=O)CSc1nnc(C2CC2)n1C (centres undefined) | -25.7% | –
86 | CC(C)(C)c1nnc(N/N=C/c2ccc(O)cc2)n(N)c1=O | -21.3% | –
87 | O=S1(=O)C=C(SCCN2CCCC2)c2ccccc21 | -17.4% | –
88 | NC(=O)Nc1ccc(C(=O)OCC(=O)NC2CCCc3ccccc32)cc1 (centres undefined) | -9.68% | –
89 | O=c1[nH]c2ccccc2n1C1CCN(CCOc2ccccc2)CC1 | – | 4.11 µM (active)
90 | Cc1cc(CO)nn1-c1ccc([N+](=O)[O-])cc1 | -14% | –
91 | CCOC(=O)c1cc(=O)c2ccc(OCc3ccccc3)cc2o1 | -11.2% | –
92 | Cc1ccccc1NC(=O)NCc1ccco1 | 8.72% | –
93 | Cc1cc(C(C)(C)C)cc(C)c1N | -23.6% | –
94 | Cc1noc(NS(=O)(=O)c2ccc(N3CC(O)=C(c4ccccc4)C3=N)cc2)c1C | -0.727% | –
95 | CC(=O)N1CC(=O)N(CC(=O)Nc2ccc(Br)cc2)C1=S | -22.6% | –
96 | CCCCCC(O)c1cccc(OCc2ccc3ccccc3n2)c1 (centres undefined) | -7.93% [at 4.12 µM] | –
97 | Cc1ccc(S(=O)(=O)c2nnn3c2nc(N2CCN(c4ccccn4)CC2)c2ccccc23)cc1 | 0.726% | –
98 | O=C(Nc1cccc2ncccc12)c1ccc(-c2ccc(Cl)cc2Cl)o1 | – | 20.6 µM (active)
99 | CCC(CC)C(=O)Nc1cccc(C(=O)N2CCCC2)c1 | -15.9% | –
100 | CC1CCN(S(=O)(=O)c2nnc(NC(=O)COc3ccccc3F)s2)CC1 | -5.02% | –
101 | Nc1cccc(CCc2nc3ccccc3[nH]2)c1 | -16.2% | –
102 | COc1ccc(C(=O)NN2C(=O)C3C(c4ccccc4)C=CC(c4ccccc4)C3C2=O)cc1 (centres undefined) | -11.1% | –
103 | NC(=O)Nc1ccc(/C=C/c2ccnc3ccccc23)cc1 | – | 12.6 µM (active)
104 | O=C(Cc1nc2ccccc2[nH]c1=O)c1ccc(Cl)cc1 | -23.9% | –
